MARV entry inh = blocks Marburg virus binding to or entry into cells | hit rate 1.8% among 300,000 | Marburg virus pseudotyped entry inhibition, cell reporter | AID 540276 | Potency, µM (doses to about 37.8 µM), most hits filed as inhibitors; calls by dose curve; tested in HEK293 cells
Lassa entry inh = blocks Lassa virus binding to or entry into cells. Lassa virus pseudotype entry inhibition, cell reporter. Potency, µM (titrated, usually from 37.9 µM), actives largely listed as inhibitors. hit rate 1.2% among 300,000. AID 540256; calls by dose curve; tested in HEK293 cells; note: nearly all actives have a fitted effect of over 50% in size
Shiga inhibitor = inhibitors of Shiga toxin in Vero cells. AID 2315. hit rate 9.2% among 290,000. inhibition, % at 38.7 µM. Vero cells, Shiga toxin protein synthesis inhibition reporter; in the data active = inhibition mostly above about 28%, no sharp cut-off; inactive = mostly below about 43%
Cycloheximide cs = counter-screen for Shiga toxin inhibitors: cycloheximide protein synthesis inhibition; cell reporter, cycloheximide protein synthesis inhibition counterscreen; max response, %; hit rate 12% among 300,000; in the data active = max response mostly above about 13%, no sharp cut-off; inactive = mostly below about 14%; note: read at 38.3 µM for the half of the compounds with a filed dose
Pf growth 48h = inhibits P. falciparum growth in the first generation, 48 h | Potency, µM (titrated, usually from 28.7 µM), actives largely listed as inhibitors | AID 504832 | P. falciparum luciferase growth in erythrocytes, 48 h | hit rate 5.9% among 310,000
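In quantitative HTS format, infected erythrocytes bearing luciferase-reporter parasites were treated for a single generation at 37 C. Luminescence after adding detection reagent served as the growth measure.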
Pf growth 96h = P. falciparum growth inhibition at 96 hours. P. falciparum luciferase reporter growth, 96 h. Potency, µM (series often up to 28.7 µM), hits mostly inhibitors. hit rate 6.9% among 320,000. AID 504834
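Luminescence readout: decreased luciferase signal marks inhibited growth of reporter-expressing P. falciparum in infected red cells (2% hematocrit, 0.05% parasitemia final), exposed to compound two generations (96 h, 37 C, 5% CO2).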
Each line names hits and unclear results; the compound was inactive in the other large screens. Rows were chosen to be rich in hits. Some 19% of all compounds tested hit in one or more screens of this group. Unless noted, calls come from the whole dose curve; as a rule, active = well fitted inhibition curve with a large enough effect; inconclusive = small, poorly fitted or top-dose-only effect, or another doubt; inactive = no such curve, though single readings can be large or run the other way.

Cc1ccc(NC(=O)CCn2c(=S)oc3ccccc32)cc1F	none
COC(=O)c1c(N)n(Cc2ccc(OC)cc2)c2nc3ccccc3nc12	MARV entry inh inconclusive, Pf growth 48h inconclusive
Cc1ccc(NC(=S)N2CCCCC2CO)cc1C (stereo unspecified)	Cycloheximide cs 15.3
COc1ccc(C(=O)CCC(=O)Nc2ccc(N3CCN(C)CC3)cc2)cc1OC	none (no result: MARV entry inh, Lassa entry inh, Shiga inhibitor, Cycloheximide cs)
O=C(NCC(c1ccco1)N1CCN(c2ccccc2F)CC1)C(=O)NC1CC1 (stereo unspecified)	none (no result: Shiga inhibitor, Cycloheximide cs)
CC(=O)NCCC(=O)NCC1(N(C)Cc2ccccc2)Cc2ccccc2C1	none (no result: MARV entry inh, Lassa entry inh)
Clc1cccc(Cc2nn[nH]n2)c1	none (no result: MARV entry inh, Lassa entry inh)
COc1ccc(N2CCN(C(=O)c3csc4ccccc34)CC2)cc1	none
Oc1ccc(/C=C/c2ccc(/C=C/c3ccc(O)cc3)c(Br)c2)cc1	Lassa entry inh inconclusive (no result: Shiga inhibitor, Cycloheximide cs, Pf growth 48h, Pf growth 96h)
O=C(CSc1nnc(-c2cccs2)o1)N1CCCCC1	Shiga inhibitor 113, Cycloheximide cs 48, Pf growth 96h inconclusive (no result: MARV entry inh, Lassa entry inh, Pf growth 48h)
Cc1cccc(NC(=O)CN2C(=O)CCc3ccccc32)c1C	none (no result: MARV entry inh, Shiga inhibitor, Cycloheximide cs, Pf growth 48h, Pf growth 96h)
Cc1cc(C)c2c(CN3CCN(C/C=C/c4ccccc4)CC3)cc(=O)oc2c1	MARV entry inh inconclusive, Pf growth 48h 9.3µM, Pf growth 96h 7.4µM
CCc1ccc(NC(=O)N2CCC(N3CCN(Cc4ccc(C)cc4)C(=O)C3=O)CC2)cc1	none (no result: MARV entry inh, Shiga inhibitor, Cycloheximide cs, Pf growth 48h, Pf growth 96h)
COc1cc(C(=S)N2CCOCC2)cc(OC)c1OS(=O)(=O)c1ccc(Cl)cc1	Pf growth 48h inconclusive, Pf growth 96h 10µM (no result: MARV entry inh, Lassa entry inh, Shiga inhibitor)
COc1ccc(CC(=S)N2CCOCC2)cc1OC	Pf growth 96h inconclusive
Cc1ccccc1CNC(=O)c1cc(COc2ccc(F)cc2F)on1	Lassa entry inh inconclusive
Cc1noc(-c2ccc(-c3noc(-c4ccc([N+](=O)[O-])c(C)c4)n3)cc2)n1	none (no result: MARV entry inh, Shiga inhibitor, Cycloheximide cs, Pf growth 48h, Pf growth 96h)
COc1ccc(S(=O)(=O)N2CCc3ccccc32)cc1C(=O)NCCc1ccccn1	MARV entry inh inconclusive, Pf growth 48h 10µM, Pf growth 96h inconclusive
O=C(Nc1ccc(N2CCOCC2)nc1)c1ccc(Cl)cc1	Shiga inhibitor 49, Cycloheximide cs 16
CC1Cc2ccccc2N1C(=O)CCn1c(=O)sc2ccccc21 (stereo unspecified)	Cycloheximide cs 12, Pf growth 48h inconclusive, Pf growth 96h inconclusive (no result: Lassa entry inh)
CC(=O)N1c2ccc(S(=O)(=O)NCCC(=O)N(C)Cc3ccccc3)cc2CC1C (stereo unspecified)	Pf growth 96h 7.4µM (no result: MARV entry inh)
Cc1ccc(C(=O)C=Cc2cccc(C)c2)cc1	none (no result: Shiga inhibitor, Cycloheximide cs, Pf growth 48h, Pf growth 96h)
S=C(Nc1ccccc1)Nc1ccc(OCc2ccc(Cl)cc2Cl)cc1	MARV entry inh inconclusive, Lassa entry inh inconclusive, Pf growth 48h 5.9µM, Pf growth 96h inconclusive
COc1cccc(/C=N/NC(=O)c2nc(-c3ccccc3)cc(-c3ccccc3)n2)c1	MARV entry inh inconclusive, Lassa entry inh inconclusive, Pf growth 48h 10µM
CCC(=O)Nc1ccc(NC(=O)c2cccc(OC)c2)nc1	Lassa entry inh inconclusive, Shiga inhibitor 24, Cycloheximide cs 23
Cc1ccc2nc(-c3ccc4c(c3)NC(=O)CO4)cn2c1	MARV entry inh inconclusive, Lassa entry inh inconclusive, Shiga inhibitor 72, Cycloheximide cs 42
N/C(=N\OC(=O)CSc1ccccc1)c1cccc([N+](=O)[O-])c1	MARV entry inh inconclusive, Cycloheximide cs 33
O=C(Nc1ccc(N2CCOCC2)cc1N1CCOCC1)c1cccs1	none (no result: Pf growth 48h)
Cc1c2cnn(CC(=O)NCCCN3CC(C)CC(C)C3)c(=O)c2c(C)n1Cc1ccccc1Cl (stereo unspecified)	MARV entry inh inconclusive, Lassa entry inh inconclusive, Pf growth 48h 6.6µM
C#CCn1c(=NC(=O)c2ccc(Br)s2)sc2cccc(OC)c21	Shiga inhibitor 72.7, Cycloheximide cs 19.4, Pf growth 48h inconclusive, Pf growth 96h inconclusive (no result: MARV entry inh, Lassa entry inh)
O=C(O)[C@@H]1[C@H]2C[C@H]3c4[nH]c5ccccc5c4CCN3C[C@@H]2CC[C@@H]1O	Pf growth 48h inconclusive, Pf growth 96h 7.4µM (no result: MARV entry inh, Lassa entry inh, Shiga inhibitor, Cycloheximide cs)
CC(=O)Oc1ccccc1C(=O)Oc1ccccc1C(=O)O	none (no result: MARV entry inh, Lassa entry inh, Shiga inhibitor, Cycloheximide cs)
CC(=O)NS(=O)(=O)c1ccc(NC(=O)CSc2ccccc2)cc1	Pf growth 96h inconclusive (no result: MARV entry inh, Lassa entry inh)
Nc1ccc(S(=O)(=O)c2ccccc2)nc1	none (no result: MARV entry inh, Lassa entry inh)
CNC(=O)C(=O)N/N=C/c1ccc(Br)cc1	none (no result: MARV entry inh, Lassa entry inh)
Cc1ccccc1NC(=O)CC(O)(C(F)(F)F)C(F)(F)F	none (no result: Pf growth 48h)
O=[N+]([O-])c1ccc(Sc2ccccc2Cl)nc1	MARV entry inh inconclusive (no result: Pf growth 96h)
COc1ccc(-c2csc(N(Cc3ccco3)C(=O)c3cccs3)n2)cc1	Shiga inhibitor 57, Cycloheximide cs 22, Pf growth 48h inconclusive, Pf growth 96h 6.6µM (no result: MARV entry inh, Lassa entry inh)
COc1ccccc1N1CCN(C(=O)c2cccc(C(=O)N3CCN(c4ccccc4OC)CC3)c2)CC1	MARV entry inh inconclusive, Pf growth 48h inconclusive
O=C(NC(=O)c1ccccc1)C1=C(N2CCCC2)COC1=O	none (no result: MARV entry inh, Lassa entry inh, Shiga inhibitor, Cycloheximide cs)
COc1ccc(CCNC(=O)COC(=O)CCC(=O)c2ccc(F)cc2)cc1OC	Pf growth 96h inconclusive

Assay outcomes (PubChem BioAssay)
